Test results as given in PubChem BioAssay AID1159580 (chemical genetic matrix, 2015).
Hit rate of the full screen: of about 5,500 compounds, about 2,000 (36%) were called active. Another 18% or so got no clear call; they are omitted. No stated cut-off is given here; in the data, active means normalized growth mostly below about 0.91 (no sharp cut-off); inconclusive means no clear call, values can overlap the other calls; inactive means mostly above about 0.92. This is one part of the list.

Assay: chemical genetic growth profiling, strain panel (AID 1159580);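 further: tested at 20 µM; growth read once vehicle control cultures reached saturation at 30 °C; 1 = growth at the plate median or of vehicle wells; lower values mean less growth of the strain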
Details: growth OD

Measured: normalized growth

CCN(CCO)CCCC(C)Nc1ccnc2cc(Cl)ccc12 (configuration not stated)
inactive: S. cerevisiae deletion strains, locus YJR075W, strain HOC1, active compounds read low 1.01 | S. cerevisiae deletion strains, locus YKL009W, strain mrt4, active compounds read low 1.03 | S. cerevisiae deletion strains, locus YKL068W, active compounds read low 0.998 | S. cerevisiae deletion strains, locus YKL085W, strain MDH1 (second series), active compounds read low 1 | S. cerevisiae deletion strains, locus YKL085W, strain MDH1, active compounds read low 1 | S. cerevisiae deletion strains, locus YKL160W, strain elf1, active compounds read low 0.995 | S. cerevisiae deletion strains, locus YKL190W, strain CNB1, active compounds read low 1.02 | S. cerevisiae deletion strains, locus YKR001C, strain vps1, active compounds read low 1.03 | S. cerevisiae deletion strains, locus YKR026C, strain gcn3, active compounds read low 1 | S. cerevisiae deletion strains, locus YKR091W, strain srl3, active compounds read low 1 | S. cerevisiae deletion strains, locus YLL001W, strain dnm1, active compounds read low 0.988 | S. cerevisiae deletion strains, locus YLL026W, active compounds read low 1.01 | S. cerevisiae deletion strains, locus YLL041C, strain sdh2, active compounds read low 1.01 | S. cerevisiae deletion strains, locus YLR027C, strain aat2, active compounds read low 1 | S. cerevisiae deletion strains, locus YLR039C, strain RIC1, active compounds read low 1.04 | S. cerevisiae deletion strains, locus YLR058C, strain SHM2, active compounds read low 1.01 | S. cerevisiae deletion strains, locus YLR102C, strain apc9, active compounds read low 1.01 | S. cerevisiae deletion strains, locus YLR113W, strain HOG1, active compounds read low 1.03 | S. cerevisiae deletion strains, locus YLR221C, strain rsa3, active compounds read low 0.996 | S. cerevisiae deletion strains, locus YLR258W, strain gsy2, active compounds read low 0.999 | S. cerevisiae deletion strains, locus YLR262C, strain YPT6 (second series), active compounds read low 0.989 | S. cerevisiae deletion strains, locus YLR262C, strain YPT6, active compounds read low 1.06 | S. cerevisiae deletion strains, locus YLR268W, strain sec22, active compounds read low 1.02 | S. cerevisiae deletion strains, locus YLR320W, strain mms22, active compounds read low 0.997 | S. cerevisiae deletion strains, locus YLR330W, strain CHS5, active compounds read low 1.01 | S. cerevisiae deletion strains, locus YLR342W, strain FKS1 (second series), active compounds read low 1.02 | S. cerevisiae deletion strains, locus YLR342W, strain FKS1, active compounds read low 0.997 | S. cerevisiae deletion strains, locus YLR357W, strain rsc2, active compounds read low 1.02 | S. cerevisiae deletion strains, locus YLR370C, strain arc18, active compounds read low 1 | S. cerevisiae deletion strains, locus YLR371W, strain rom2, active compounds read low 1 | S. cerevisiae deletion strains, locus YLR384C, strain iki3, active compounds read low 1 | S. cerevisiae deletion strains, locus YLR418C, strain cdc73, active compounds read low 1.04 | S. cerevisiae deletion strains, locus YML016C, strain PPZ1, active compounds read low 1 | S. cerevisiae deletion strains, locus YML032C, strain rad52, active compounds read low 1.05 | S. cerevisiae deletion strains, locus YML120C, strain ndi1, active compounds read low 0.999 | S. cerevisiae deletion strains, locus YML124C, strain tub3, active compounds read low 1.01 | S. cerevisiae deletion strains, locus YMR058W, strain fet3, active compounds read low 1 | S. cerevisiae deletion strains, locus YMR078C, strain ctf18, active compounds read low 1.03 | S. cerevisiae deletion strains, locus YMR125W, strain sto1, active compounds read low 1 | S. cerevisiae deletion strains, locus YMR129W, active compounds read low 1 | S. cerevisiae deletion strains, locus YMR205C, strain PFK2, active compounds read low 0.986 | S. cerevisiae deletion strains, locus YMR223W, strain ubp8, active compounds read low 1.02 | S. cerevisiae deletion strains, locus YMR231W, strain pep5, active compounds read low 0.987 | S. cerevisiae deletion strains, locus YMR263W, strain SAP30, active compounds read low 1.01 | S. cerevisiae deletion strains, locus YMR307W, strain GAS1, active compounds read low 1.11 | S. cerevisiae deletion strains, locus YNL067W, strain RPL9B, active compounds read low 1.01 | S. cerevisiae deletion strains, locus YNL071W, strain lat1, active compounds read low 1 | S. cerevisiae deletion strains, locus YNL128W, strain TEP1, active compounds read low 1.02 | S. cerevisiae deletion strains, locus YNL153C, strain GIM3, active compounds read low 1 | S. cerevisiae deletion strains, locus YNL183C, strain NPR1, active compounds read low 0.952 | S. cerevisiae deletion strains, locus YNL209W, strain ssb2, active compounds read low 1 | S. cerevisiae deletion strains, locus YNL233W, strain BNI4, active compounds read low 1.01 | S. cerevisiae deletion strains, locus YNL248C, strain rpa49, active compounds read low 1 | S. cerevisiae deletion strains, locus YNL250W, strain rad50, active compounds read low 1.03 | S. cerevisiae deletion strains, locus YNL271C, strain bni1, active compounds read low 1.01 | S. cerevisiae deletion strains, locus YNL298W, strain CLA4, active compounds read low 1.02 | S. cerevisiae deletion strains, locus YNL307C, strain MCK1, active compounds read low 1.01 | S. cerevisiae deletion strains, locus YNL322C, strain KRE1 (second series), active compounds read low 1 | S. cerevisiae deletion strains, locus YNL322C, strain KRE1, active compounds read low 1.01 | S. cerevisiae deletion strains, locus YNR049C, strain mso1, active compounds read low 0.999 | S. cerevisiae deletion strains, locus YNR052C, strain pop2, active compounds read low 1.02 | S. cerevisiae deletion strains, locus YOL006C, strain TOP1, active compounds read low 1.01 | S. cerevisiae deletion strains, locus YOL012C, strain htz1 0.994 | S. cerevisiae deletion strains, locus YOL147C, strain pex11, active compounds read low 1.02 | S. cerevisiae deletion strains, locus YOR001W, strain rrp6, active compounds read low 1 | S. cerevisiae deletion strains, locus YOR061W, strain CKA2, active compounds read low 1.01 | S. cerevisiae deletion strains, locus YOR069W, strain VPS5, active compounds read low 1.01 | S. cerevisiae deletion strains, locus YOR070C, strain gyp1, active compounds read low 0.995 | S. cerevisiae deletion strains, locus YOR080W, strain dia2, active compounds read low 0.997 | S. cerevisiae deletion strains, locus YOR083W, strain WHI5, active compounds read low 0.996 | S. cerevisiae deletion strains, locus YOR106W, strain vam3, active compounds read low 1.01 | S. cerevisiae deletion strains, locus YOR136W, strain idh2, active compounds read low 1.03 | S. cerevisiae deletion strains, locus YOR144C, strain elg1, active compounds read low 1.02 | S. cerevisiae deletion strains, locus YOR184W, strain ser1, active compounds read low 1.03 | S. cerevisiae deletion strains, locus YOR231W, strain MKK1, active compounds read low 1.02 | S. cerevisiae deletion strains, locus YOR265W, strain rbl2, active compounds read low 1.04 | S. cerevisiae deletion strains, locus YOR270C, strain vph1, active compounds read low 1.03 | S. cerevisiae deletion strains, locus YOR290C, strain snf2, active compounds read low 1.03 | S. cerevisiae deletion strains, locus YOR316C, strain cot1, active compounds read low 1.01 | S. cerevisiae deletion strains, locus YPL051W, strain arl3, active compounds read low 0.995 | S. cerevisiae deletion strains, locus YPL055C, strain LGE1, active compounds read low 1.04 | S. cerevisiae deletion strains, locus YPL078C, strain atp4, active compounds read low 1.01 | S. cerevisiae deletion strains, locus YPL106C, strain sse1, active compounds read low 0.991 | S. cerevisiae deletion strains, locus YPL240C, strain hsp82, active compounds read low 1 | S. cerevisiae deletion strains, locus YPL241C, strain CIN2, active compounds read low 1.01 | S. cerevisiae deletion strains, locus YPL256C, strain CLN2, active compounds read low 0.966 | S. cerevisiae deletion strains, locus YPR119W, strain clb2, active compounds read low 1.01 | S. cerevisiae deletion strains, locus YPR141C, strain kar3, active compounds read low 1.02 | S. cerevisiae deletion strains, locus YPR163C, strain tif3, active compounds read low 1.01 | S. cerevisiae deletion strains, locus YPR167C, strain met16, active compounds read low 1.01 | S. cerevisiae deletion strains, strain wtn01, active compounds read low 1.01 | S. cerevisiae strains, strain wild type, active compounds read low 1.02
